Luc counter: blocks Kinase-Glo luciferase, a counter-screen artifact | Q27757 | Kinase-Glo luciferase, ATP luminescence, 8 min | Potency, µM (series often up to 38.3 µM), for the others: at the top dose activity change, negative = inhibition, actives largely listed as inhibitors | hit rate 0.28% among 200,000 | AID 1379; note: % is set by controls: 0 for no effect and ±100 for the full control effect; nearly all actives have a fitted effect of over 60% in size
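Inhibition of Kinase-Glo luciferase light generation was assessed at 10 uM ATP in pH 7.2 imidazole buffer, with luminescence measured after eight minutes at ambient temperature.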
FLuc counter: firefly luciferase modulation, counter-screen for miR-21 project | hit rate 6.9% among 360,000 | purified FLuc, Km substrates, luminescence inhibition | Potency, µM (series often up to 57.5 µM), inactives show at the highest dose activity change, negative = inhibition, hits mostly inhibitors;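 note: plate controls were vehicle for no effect and reference inhibitor for full effect; nearly all actives have a fitted effect of over 55% in size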
Target sequence (P08659 whole entry, looked up): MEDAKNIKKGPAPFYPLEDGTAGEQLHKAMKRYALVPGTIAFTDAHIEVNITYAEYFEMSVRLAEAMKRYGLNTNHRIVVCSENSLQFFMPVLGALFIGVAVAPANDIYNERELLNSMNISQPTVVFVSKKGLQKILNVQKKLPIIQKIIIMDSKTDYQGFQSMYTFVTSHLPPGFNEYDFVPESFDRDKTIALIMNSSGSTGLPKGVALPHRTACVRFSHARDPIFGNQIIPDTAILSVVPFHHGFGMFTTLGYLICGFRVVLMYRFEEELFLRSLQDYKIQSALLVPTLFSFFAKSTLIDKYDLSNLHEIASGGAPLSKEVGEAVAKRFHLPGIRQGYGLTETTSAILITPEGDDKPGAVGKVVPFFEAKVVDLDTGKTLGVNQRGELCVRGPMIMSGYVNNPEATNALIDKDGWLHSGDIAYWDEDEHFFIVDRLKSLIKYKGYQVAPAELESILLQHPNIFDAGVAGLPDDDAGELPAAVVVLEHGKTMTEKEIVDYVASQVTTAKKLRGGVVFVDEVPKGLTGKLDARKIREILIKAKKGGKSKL
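Purified P. pyralis luciferase (10nM final) with 10uM D-luciferin and 10uM ATP (Km levels) in 50mM Tris acetate pH 7.5, 10mM Mg acetate, 0.01% Tween-20, 0.05% BSA; qHTS 6-point titration, ~60 µM downward; luminescence read.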
Rab9 promoter act: Rab9 promoter activation. AID 485297. Potency, µM (highest dose often 9.22 µM), for the others: at the top dose activation, negative = inhibition, hits mostly activators. Huh7 Rab9 promoter-luciferase reporter, luminescence, 24 h. hit rate 2.8% among 320,000; note: % of control where 0% means no effect; nearly all actives have a fitted effect of over 60% in size
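Huh7 reporter line, Rab9 promoter upstream of luciferase. Compound exposure 24 h at 37 °C in reduced-serum medium with 10% FBS. Read-out: luminescence.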
SMN2 splice enh: SMN2 splice variant enhancement. HEK293 SMN2-luciferase splicing reporter, luminescence, 30-36 h. Potency, µM (titrated, usually from 46.1 µM), for the others: top-dose activity change, positive = activation, actives largely listed as activators. hit rate 2.8% among 210,000. AID 1458; note: % of control where 0% means no effect; nearly all actives have a fitted effect of over 55% in size
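HEK293 cells carry an SMN2 minigene-luciferase reporter in which exon 7 inclusion puts luciferase in frame. Cells were seeded at 2000 cells/well, attached for 10-12 hours, then exposed to compounds for 30-36 hours at 37C before ONE-Glo luminescence.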
NPC1 promoter act: activators of NPC1 promoter. Huh7 NPC1 promoter luciferase reporter, 24 h. AID 485313. Potency, µM (series often up to 9.22 µM), for inactives: at the highest dose activation, most hits filed as activators. hit rate 2.4% among 320,000; note: % of control where 0% means no effect; nearly all actives have a fitted effect of over 60% in size
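Readout is luciferase luminescence, reflecting NPC1 promoter activation in stably transfected Huh7 cells after 24 h compound exposure at 37 °C in reduced-serum medium with 10% FBS.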
* = called active by the depositor; ? = inconclusive; . = no result given; [ ] = remark or other dose. Most compounds without a hit are left out; they make up all but 7.3% or so of the library. Calls come from the whole dose curve; as a rule, active = well fitted curve in the direction sought with a large enough effect; inconclusive = small, poorly fitted or top-dose-only effect, or another doubt; inactive = no such curve, though single readings can be large; an effect the other way counts as inactive or inconclusive. Potency is the fitted concentration of half-maximal effect.

SMILES	Luc counter	FLuc counter	Rab9 promoter act	SMN2 splice enh	NPC1 promoter act
O=C(O)CCn1cnc2onc(-c3ccccc3Cl)c2c1=O	.	-14%	.	-8%	.
Cc1csc(NC(=O)NCC2CCCC(CNC(=O)Nc3nc(C)cs3)C2)n1 (stereo not given)	.	?	20%	.	3.5µM*
COc1ccc2c(c1)c(/C=N/Nc1nc3ccccc3[nH]1)c(C)n2C	.	9.5µM*	0%	.	6%
CC(=O)Nc1cccc(NC(=O)C(=O)c2cn(CC(=O)N3CCCCC3)c3ccccc23)c1	-6%	8.5µM*	?	17%	22%
O=C1/C(=C/c2ccccc2Cl)SC(=S)N1CCC(=O)N1CCCCC1CCO (stereo not given)	.	?	-5%	.	-8%
O=C(Nc1nc(-c2ccccc2)cs1)C1COc2ccccc2O1 (stereo not given)	3%	1%[2.3 µM]	-1%	21%	1%
COc1cccc(NC(=O)c2cccs2)c1	-4%	17µM*	?	13µM*	?
c1cn2cc(CSC3CCCCC3)nc2s1	-12%	12µM*	4µM*	14µM*	3.2µM*
COc1cccc(-c2cc(C(=O)Nc3cccnc3)no2)c1	-9%	1.3µM*	-1%	-8%	-2%
O=C(O)CNCCc1ccccc1	-1%[7.66 µM]	.	.	-1%[9.22 µM]	.
Cc1ccc2nc(-c3ccc(C)c(NC(=O)CSc4ccc(Cl)cc4)c3)oc2c1	.	5.4µM*	.	?	.
c1ccc(-c2ccccc2-c2nc(-c3cccnc3)no2)cc1	2%	1%[2.3 µM]	-2%	-6%	-5%
COc1ccc(C)cc1NC(=O)C1CCN(S(=O)(=O)c2ccc3[nH]c4c(c3c2)CCCCC4)CC1	.	0%	.	.	.
Cc1ccccc1-c1nnc(SCc2ccc(F)cc2)o1	3%	15µM*	24%	-9%	?
O=C(NCCc1ccccc1)C(=O)N/N=C/c1ccc2c(c1)OCO2	-3%	3%	-2%	?	-15%
O=C(Nc1sc2c(c1C(=O)O)CCC2)c1ccccc1Cl	.	?	-1%	.	0%
Cc1ccc(C(=O)/C=C/c2c[nH]c3ccccc23)cc1	-5%	5.4µM*	3.5µM*	?	4µM*
C/C(=N\Nc1cc(C)nc(-c2ccccc2O)n1)c1ccccc1O	.	15µM*	-2%	.	0%
COc1ccc(SC[C@H](CC(C)C)N2CCN(C)CCC2=O)cc1	.	?	21%	.	?
O=C(N/N=C/C(Br)=C\c1ccccc1)c1ccc2nc[nH]c2c1	0%	12µM*	1%	?	2%
COC(=O)c1ccc(NC(=O)c2cc3sccc3n2C)cc1	-5%	11µM*	-17%	.	19%
CCOC(=O)c1c(NC(C)=O)c2c3c(sc2n1Cc1nc(-c2ccccc2OCC)oc1C)CCCC3	.	-1%	.	2%	.
COc1ccc2nc(NC(=O)c3ccccc3O)sc2c1	.	0.13µM*	0.79µM*	.	1.3µM*
CC(C=O)Cc1ccc(C(C)(C)C)cc1 (stereo not given)	.	.	.	13%	.
COc1ccc(NC(=O)CSc2nc(N)c3cc4c(nc3n2)CCCC4)cc1	-18%	1.5µM*	?	22µM*	19%
SMILES	Luc counter	FLuc counter	Rab9 promoter act	SMN2 splice enh	NPC1 promoter act
CCc1nc2ccc(C)cc2c(C(=O)Oc2cccc3cccnc23)c1C	1%	4%	2%	-15%	3%
CN(C(=O)C1CCOC1)c1nnc(-c2ccccn2)s1 (stereo not given)	-3%	15µM*	?	80%	30%
COc1ccccc1-c1cc(C(=O)N2CCN(c3ccc(F)cc3)CC2)no1	2%	-17%	-1%	-18%	1%
O=C(N/N=C/c1ccc(Cl)cc1Cl)c1ccc2nc[nH]c2c1	.	9.5µM*	24%	.	8%
Cc1ccc2c(c1)Cc1c(nc(-c3ccc(F)cc3)nc1SCC(=O)N1CCCCC1)O2	.	-9%	.	-5%	.
Cc1ccc(NC(=O)C2COc3ccccc3O2)cc1S(=O)(=O)N1CCCCC1 (stereo not given)	.	-12%	-9%	.	5%
CC1(C)CC(=O)C2=C(C1)O[C@@]1(CCCCN3C(=O)c4ccccc4C3=O)Cc3cc(C#N)ccc3C2O1	.	-1%[11.5 µM]	-7%[1.84 µM]	.	0%[1.84 µM]
O=C1/C(=C/c2cccc3ccccc23)CCCc2ccccc21	-1%	13µM*	26%	?	20%
O=C(NC(=S)Nc1ccc2c(c1)OCO2)c1ccc(Cl)cc1	-2%	?	2.2µM*	13µM*	4µM*
CCc1ccc(-c2nn(Cc3ccccc3)cc2C(=O)NCC2CCCO2)cc1 (stereo not given)	.	.	1%	.	3%
CCCCC/C=C\C/C=C\C/C=C\CCCCC(=O)NC(C)C(=O)O (stereo not given)	-4%	.	.	2%	.
CC(=O)Nc1cccc(Oc2nc(-c3ccccn3)nc3ccccc23)c1	.	15µM*	-1%	.	-6%
N=C(N)SCCCN	-3%[7.66 µM]	.	.	-9%[9.22 µM]	.
COC(=O)c1cn(-c2ccccc2)nc1-c1ccccc1	-2%	?	3%	-28%	-1%
Oc1c(C(c2ccccc2)N2CCC3(CC2)OCCO3)sc2nc(-c3ccco3)nn12 (stereo not given)	.	-11%	.	.	.
CCCn1cc(SCC(=O)Nc2nnc(C)s2)c2ccccc21	5%	4%	-6%	12%	-6%
CNc1nc(-c2ccc3c(c2)CCN3C(=O)c2cccc(F)c2)cs1	.	4.8µM*	2µM*	.	?
Cc1c(CCC(=O)O)c(=O)oc2cc3occ(-c4ccc(Cl)cc4)c3cc12	.	17µM*	-4%	.	-4%
Cc1cc(C(=O)Nc2nc3c(s2)CCCC3)no1	?	4.8µM*	0.79µM*	?	1.6µM*
COc1ccc(-c2cc(=O)c3c(O)c(OC)c(O)cc3o2)cc1	.	0.27µM*	3.5µM*	.	3.2µM*
Cc1ccc2nc(NC(=O)COC(=O)c3ccncc3)sc2c1	9%	8.5µM*	?	?	?
CC1CCC(NC(=O)c2ccc(CS(=O)(=O)c3c(Cl)cccc3Cl)o2)CC1 (stereo not given)	.	-2%	.	-12%	.
O=C(Nc1ccc(F)cc1)c1ccc2c(=O)n3c(nc2c1)CCCCC3	.	13µM*	4.5µM*	.	3.2µM*
Cc1cc(F)ccc1NC(=O)c1sc2nc(-c3cccs3)ccc2c1N	.	3%	.	10µM*	.
O=C(OCCN1CCOCC1)c1ccc2c(c1)OCCO2	-3%	24µM*	.	?	.
SMILES	Luc counter	FLuc counter	Rab9 promoter act	SMN2 splice enh	NPC1 promoter act
COCCNC(=O)c1cnc2sc(N3CCC(C)CC3)nn2c1=O	.	-1%	.	.	.
Cc1c(CCC(=O)NCCc2ccccc2)c(=O)oc2c(C)c(O)ccc12	.	-2%	.	18%	.
Cc1ccc(C)c(CN2C(=O)c3ccccc3S(=O)c3ccc(C(=O)N(C)Cc4ccccc4)cc32)c1 (stereo not given)	.	-3%	.	-45%	.
O=c1oc2ccccc2c(Nc2cc3ccccc3cc2O)c1[N+](=O)[O-]	-14%	12µM*	?	.	?
COc1ccc(N2CCN(CCCNC(=O)c3ccc4nc(Cc5ccccc5)oc4c3)CC2)cc1	.	1%	.	.	.
CCOC(=O)c1ccc(NS(=O)(=O)c2ccc3[nH]c4c(c3c2)CCCCC4)cc1	.	-13%	.	.	.
Cc1ccc(C(=O)n2c(=S)nc3ccccn32)cc1	?	0.12µM*	0.63µM*	2µM*	0.79µM*
Cc1cc(C(=O)CSc2ccc(F)cc2)cc(C)c1OC(=S)N(C)C	-1%	0.67µM*	?	-51%	?
